# From PubChem BioAssay AID772 (SRMLSC, 2007)
# Screen size: about 3,300 compounds; about 20 (0.6%) were called active.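 Rule for the calls: active = growth inhibition above 90%, meaning viable cell count cut by more than 90% versus vehicle controls; inactive = growth inhibition below 90%.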 What follows is part of a selection rich in actives, with near analogues and random picks from the rest.
# Assay: HT29 colon tumor cell growth inhibition, primary screen, imaging, high content imaging, 72 h, CellTiter-Glo (AID 772);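 for condensed nuclei: condensed means nuclear area below control median minus 1.5 SD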
# Conditions: HCS imaging cell count, at 10 µM, stronger effect = higher value; for condensed nuclei: measured here: percent cells with condensed nuclei
# [1] = measured here: ATP CellTiter-Glo viability
Compound,growth inhibition,growth inhibition [1] [%],condensed nuclei [%]
Cc1ccc2[nH]c3c(N4CCOCC4)ncnc3c2c1,-53.8% (inactive),-45.3,5.07
Clc1ccccc1-c1nn2c(-c3ccccn3)nnc2s1,-1.22% (inactive),21.5,15.7
Cn1c(SCC(=O)NCc2ccccc2)nc2ccccc21,59.6% (inactive),2.57,4.29
Cc1nc(NCCCO)c(C#N)c2c1COC(C)(C)C2,26.3% (inactive),-0.61,5.86
CSc1nc2sc3c(c2c2nnnn12)CCCC3,37.7% (inactive),9.47,2.53
Cc1[nH]c2ccc(F)cc2c(=O)c1SC(F)(F)C(F)C(F)(F)F (stereo not drawn),-7.36% (inactive),-57.2,1.61
N#CC(C(=O)NC1CCCCC1)c1nc2ccccc2nc1N1CCN(c2ccccc2F)CC1 (stereo not drawn),-45.2% (inactive),-45.5,1.44
COC(=O)c1[nH]c(C)c(/C(O)=C2\C(=O)C(=O)N(CCN3CCOCC3)C2c2cccnc2)c1C (stereo not drawn),-38.7% (inactive),-21.1,3.67
N#Cc1nc(COc2ccc(Cl)cc2)oc1N1CCN(Cc2ccccc2)CC1,85.7% (inactive),70.5,7.69
O=C1c2ccccc2C(=O)C1c1ccc2ccccc2n1,18.9% (inactive),7.1,4.03
CCCCCCc1cc2cc(-c3nnc(-c4ccccc4O)o3)c(=O)oc2cc1O,23.4% (inactive),12.5,4.18
CCN(CC)c1ccc2cc(C(=O)Nc3ccccn3)c(=O)oc2c1,12.7% (inactive),-23.3,5.56
CCOC(=O)C(Oc1ccc(=O)[nH]n1)C(C)=O (stereo not drawn),-6.93% (inactive),-59.3,3.6
COc1cc2nc(N3CCN(C(=O)c4ccco4)CC3)nc(N)c2cc1OC,94.7% (active),67.4,30.2
c1ccc(Cc2nn[nH]n2)cc1,14.9% (inactive),-16.9,4.71
CC1(C)Cc2c(sc3nc(SCC#N)n(C4CCCCC4)c(=O)c23)CO1,25.6% (inactive),23.5,3.8
Cc1nc2sccn2c(=O)c1CCN1CCC(=C(c2ccccc2)c2ccc(F)cc2)CC1,29.7% (inactive),6.78,5.93
CCCCc1c(C)c2ccc(OCC(C)=O)cc2oc1=O,-30.8% (inactive),-58.8,2.85
Cc1nn(C)cc1C1C2=C(CC(C)(C)CC2=O)OC2=C1C(=O)CC(C)(C)C2,-19.8% (inactive),-38.9,2.88
CCN(CC)CCCC1(CN)OCCc2ccccc21 (stereo not drawn),-50.9% (inactive),-27.8,1.84
COn1c(SC2CCCCC2)nc2ccccc2c1=O,52.3% (inactive),29.2,12.3
CCCCCC1CC(CC#CCN2CCOCC2)C(=O)O1 (stereo not drawn),-6.01% (inactive),-22.1,3.8

Compound,growth inhibition,growth inhibition [1] [%],condensed nuclei [%]
CCN(CC)CCOC(=O)c1c(C)n(C)c2ccc(OC)cc12,-57.1% (inactive),-23,3.82
O=C(NC1CCS(=O)(=O)C1)N1CCCCC1 (stereo not drawn),28.2% (inactive),4.61,9.88
C=CCn1cnc2c(c1=O)c1nc3ccccc3nc1n2-c1ccc(C)cc1,31.2% (inactive),-2.67,2.48
O=C(O)c1nsc(Cl)c1Cl,-41.6% (inactive),-55.8,1.81
O=C(O)C(Cc1c[nH]c2ccccc12)NS(=O)(=O)c1cccc2nsnc12 (stereo not drawn),9.77% (inactive),1.74,1.59
CC(C)CC(NC(=O)OC(C)(C)C)C(=O)NCc1ccccc1 (stereo not drawn),9.38% (inactive),-13,1.7
CCCOc1ccc(Cl)cc1CN1CCOCC1,-59.3% (inactive),-68.7,3.51
CC(C)(C)C1=Nn2c(nnc2-c2ccccn2)SC1,-24.5% (inactive),-54.2,2.89
CO[C@H]1C[C@@H]2CC[C@@H](C)[C@@](O)(O2)C(=O)C(=O)N2CCCC[C@H]2C(=O)O[C@H]([C@H](C)C[C@@H]2CC[C@@H](O)[C@H](OC)C2)CC(=O)[C@H](C)C=C(C)[C@@H](O)[C@@H](OC)C(=O)[C@H](C)C[C@H](C)C=CC=CC=C1C,19.1% (inactive),-4.98,2.81
CCCCCSc1nc(N2CCOCC2)c2c(c1C#N)CC(C)(C)OC2,69.6% (inactive),74.9,29.7
CCOC(=O)C1CCN(C(C)=C2C(=O)c3ccccc3C2=O)CC1,-17.6% (inactive),-13.6,15.2
CC(=O)C1=C(O)C(=O)N(c2ccc(C(=O)O)cc2)C1c1ccccc1 (stereo not drawn),-93.1% (inactive),-74.7,4.2
N#Cc1c(N)nc(SCc2ccccn2)c(C#N)c1-c1cccs1,63.2% (inactive),42.6,5.56
C=CCNc1nc(-c2ccc(O)c(C(N)=O)c2)cs1,-5% (inactive),38.5,8.5
CCOC(=O)/C(C#N)=C1\Nc2ccccc2N=C1N(CC(C)C)CC(C)C,15.8% (inactive),-0.53,3.37
COC(=O)/C=c1/s/c(=C(/C#N)C(=O)N2CCOCC2)n(-c2ccccc2)c1=O,-9.52% (inactive),-73,5.81
Cc1cc(=O)oc(C)c1C(=O)NCCC1=CCCCC1,26.9% (inactive),32.2,17.3
COc1cccc(-c2nc(NCCN3CCOCC3)c3ccccc3n2)c1O,38% (inactive),86.2,23.4
Cn1c(Cl)nc2c1c(=O)n(Cc1cccc(Br)c1)c(=O)n2C,58.3% (inactive),38,20.4
CCOc1cccc(-c2nnc3sc(-c4ccco4)nn23)c1,-51.8% (inactive),-46.9,2.36
O=C(CCC(=O)CCN1CCCCC1)CCN1CCCCC1,28.4% (inactive),14.4,16.4
COc1ccc(C2CC(=O)c3sc(N)nc3C2)cc1 (stereo not drawn),57.6% (inactive),22.2,1.99

Compound,growth inhibition,growth inhibition [1] [%],condensed nuclei [%]
COCCCNC(=O)C(C#N)c1nc2ccccc2nc1N1CCN(Cc2ccccc2)CC1 (stereo not drawn),0% (inactive),11.6,4.88
Fc1ccc2[nH]c3c(N4CCN(C5CCCCC5)CC4)ncnc3c2c1,86.8% (inactive),96.8,43.8
CCC(=O)O[C@@H]1CC(=O)O[C@H](C)CC=CC=C[C@@H](O)[C@H](C)C[C@H](CC=O)[C@H](O[C@H]2O[C@H](C)[C@@H](O[C@H]3C[C@@](C)(O)[C@@H](OC(=O)CC)[C@H](C)O3)[C@H](N(C)C)[C@H]2O)[C@H]1OC,-45.9% (inactive),-13.7,2.22
CCCOc1ccc(CSC(CC(=O)O)C(=O)O)cc1 (stereo not drawn),-29% (inactive),-72.1,0.98
CCN(CC)CCN1C(=O)C(O)=C(C(=O)c2ccco2)C1c1ccccn1 (stereo not drawn),-51.4% (inactive),-77,2.14
Clc1cccc(-c2nn3c(-c4cccc(Cl)c4)nnc3s2)c1,-66.5% (inactive),-37.2,7.77
CCCCC(=O)c1c(C)cc(C)[nH]c1=O,-16.9% (inactive),-46.2,1.27
CC1(C)Cc2c(C#N)c(SCCOc3ccccc3)nc(N3CCOCC3)c2CO1,-23.3% (inactive),-59.6,0.88
O=C(CCN1CCCCC1)Nc1cccc(Cl)c1,35% (inactive),28.1,26.1
CCOC(=O)c1c(C)n(C)c2ccc(OC)c(NC(=O)CCN3CCSCC3)c12,-24% (inactive),-19.5,1.98
Cc1cc(=O)[nH]c(SCC(=O)c2ccccc2)c1C#N,27.9% (inactive),-16.6,2.93
CCN(CC)c1ccc2cc(-c3nnc(-c4ccncc4)o3)c(=O)oc2c1,99.1% (active),-9.72,4.75
Cc1cc(C)n(Cc2ccc(C(=O)NCCC3=CCCCC3)o2)n1,-19.5% (inactive),3.39,3.56
N/C(CCN1CCCCC1)=N/O,20.8% (inactive),13.8,6.52
CCN(CC)CC#CCOC(=O)C(O)(c1ccccc1)C1CCCCC1 (stereo not drawn),93.1% (active),92.7,18.4
C=CCc1cccc(CNc2nc3ccccc3n2C(C)C)c1O,95.1% (active),88.3,14.6
Cc1cc2c(c(=O)o1)C(CC(C)C)C(C#N)=C(N)O2 (stereo not drawn),18.4% (inactive),-9.11,2.71
CCN(CC)CCN1C(=O)C(O)=C(C(=O)c2cccs2)C1c1ccccn1 (stereo not drawn),-42% (inactive),-45.7,3.64
c1ccc(CN2CCN(c3ncnc4c3[nH]c3ccccc34)CC2)cc1,93.4% (active),88.4,27.8
Cn1cc(Cl)nc1C(O)c1ccccc1 (stereo not drawn),-111% (inactive),-43.7,2.87
CCOc1ccc(-c2nc(C#N)c(N3CCN(CC)CC3)o2)cc1,33.8% (inactive),-1.72,5.03
N#Cc1nc(-c2cccs2)oc1NCc1ccc2c(c1)OCO2,48% (inactive),8.08,3.78
